Experimental data reported in the supplement of paper PMC6555819.

What was measured:
Assay in all cases: PBM binding z-score (relative to random genomic background probes); higher = stronger binding; sequences stand for … in GC…GCGATTGACAGCGTAGAATGAAGG
[1] = tested on: RARb homodimer (NR concentration 270 nM)
Procedure, shortened: (§1)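 Ligand-free nuclear receptor dimers were bound for 1 h to custom Agilent 4×180K protein-binding microarrays. Detection used antibodies against each partner (one per run). Binding z-scores rest on regression-normalized fluorescence, with random background probes as the reference.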

[2] = tested on: RARg:RXRa (NR concentration 270 nM, RXRa partner concentration 90 nM)
Procedure, shortened: as §1

[3] = tested on: RARg homodimer (NR concentration 270 nM)
Procedure, shortened: as §1

[4] = tested on: RXRa DBDmut IVT, anti-RXR (DBD mutation: RXRa K156A/R161A, NR concentration 90 nM)
Procedure, shortened: as §1

[5] = tested on: RXRa homodimer (NR concentration 180 nM)
Procedure, shortened: as §1

[6] = tested on: THRa:RXRa (NR concentration 90 nM, RXRa partner concentration 90 nM)
Procedure, shortened: as §1

[7] = tested on: THRa homodimer (NR concentration 90 nM)
Procedure, shortened: as §1

[8] = tested on: VDR homodimer (NR concentration 270 nM)
Procedure, shortened: as §1

| Sequence | PBM binding z-score [1] | PBM binding z-score [2] | PBM binding z-score [3] | PBM binding z-score [4] | PBM binding z-score [5] | PBM binding z-score [6] | PBM binding z-score [7] | PBM binding z-score [8] |
| --- | --- | --- | --- | --- | --- | --- | --- | --- |
| CTCGAAAGGTCGGTTGAGGTGTGTATACGGATAA | 1.73 | 2.34 | 2.27 | 0.858 | 1.74 | 3.69 | -0.0744 | 0.415 |
| CCGACAGGGGCAAGGTTACCATAACGCACAGCCA | 1.43 | 1.58 | 1.94 | 0.0606 | 1.58 | 1.37 | 0.432 | 0.707 |
| CCGACTGGGGCAAGGTTACAATAACGCACAGCCA | 1.47 | 1.1 | 1.24 | -0.315 | 1.27 | 1.09 | -0.205 | 0.439 |
| CCTTACGGGTCACTCCAGGTTATACCATCGGAGT | 2.89 | 4.32 | 4.44 | 1.3 | 4.29 | 4.98 | 0.681 | 1.45 |
| TCGAGTAGGTTAGTCGGGTCATTCAGCCAACATA | 2.2 | 1.93 | 1.5 | 0.747 | 2.1 | 3.06 | 1.48 | 2.35 |
| AGAATGAGGTTAAGATCACGGAAACAGAATACAT | 0.84 | 2.33 | 1.81 | 0.924 | 2.92 | 2.47 | 0.742 | 0.686 |
| CCGAGTAGGTTATGGGGCAATCAGGCAACGGTGA | 1.16 | 0.738 | 0.689 | -0.315 | 0.867 | 0.602 | 0.263 | 0.0803 |
| CCTCCAAGGTCAAAGGTCAGTGAAGAGATGACGG | 5.51 | 8.61 | 7.7 | 3.97 | 10 | 4.65 | 2.63 | 3.92 |
| CGTCCAAGGTCAAAGGTCAGTGCAGAGATGACGG | 5.5 | 8.65 | 8.11 | 4.2 | 10 | 4.76 | 3.26 | 4.12 |
| ACTATTAGTTGACTTATGGCAACCGATACGACGC | 0.102 | 0.814 | 0.872 | 0.726 | 0.823 | 0.347 | -0.0591 | 0.143 |
| CCTAGCAGGCCAATCTGGGTCTCTCAAGGCTTGA | -0.52 | -0.494 | -0.505 | -0.243 | -0.68 | 0.975 | -0.574 | -0.65 |
| CCTACTGGGCCAAGGTAATTGATCAGTCAAAGCA | 0.0571 | -0.354 | -0.0827 | -0.902 | -0.382 | 0.383 | -0.112 | -0.51 |
| ACAGACAGGTGATGAAGGTAACTAAGGCTATCAT | 0.434 | 0.422 | 0.552 | -0.521 | 0.185 | 1.28 | 0.245 | -0.317 |
| GCTGCTAGGTCAACTGATGGTAAGCTAAAGCTCG | 2.98 | 4.25 | 4.92 | 1.14 | 2.73 | 2.9 | 0.776 | -0.0201 |
| ATCTCTAGGTAAAAGTTCATTGAATCCCGAGGAT | 2.65 | 2.61 | 2.06 | 1.89 | 2.82 | 1.87 | 0.281 | 3.33 |
| CGAGCTAGGTCAGAACAGGACAGTGAAGGATGAT | 2.11 | 2.12 | 3.53 | 0.0691 | 1.07 | 3.47 | -0.106 | -0.325 |
| AATACAGGGCCATCGTAGGCCAGAGTACGCACAG | 0.468 | 0.421 | 0.993 | -0.218 | 0.0629 | 1.44 | -0.588 | 0.487 |
| CCTCGGAGGAAAACAGGAGGTCAGAGCTGCCAGA | 2.81 | 1.32 | 1.3 | -0.428 | 1.63 | 2.06 | 0.595 | 0.405 |
| GCGACTGGGGCAAGGCAGGTTACCATAAGGTTGG | 1.16 | 0.436 | 0.635 | -1.16 | 0.144 | 2.41 | 0.0224 | -0.42 |
| TCTTGTAGATCATAGGTTAAGAAAGCCGAAGCCT | 0.203 | 0.785 | 0.187 | 0.657 | 1.34 | 0.458 | -0.386 | -0.05 |
| AGAACGAGGGCAATGAGTCGATAGCACGGGTGGC | 0.763 | 1.02 | 1.4 | 1.75 | 0.683 | 0.527 | -0.542 | 1.17 |
| TCATATAGGTAAAAGGTGAAAGGCGGTGTGGTAA | 1.54 | 1.65 | 0.736 | 1.76 | 2.97 | 1.56 | 0.329 | 0.251 |
| CCTACAGGGCCAAAAAGGTCATTGATGCCGATAA | 4.52 | 4.75 | 4.56 | 1.26 | 5.08 | 3.21 | 0.419 | 3.43 |
| ATATGTAGGTTAAGGGTCATTCATGTTGGTTCGC | 4.2 | 4.74 | 3.5 | 2.3 | 6.14 | 3.43 | 1.52 | 4.27 |
| CCTCGGAGGACAACGGGAGGTCAGAGCTGCCAGA | 3.43 | 3.93 | 3.4 | -0.419 | 1.76 | 3.04 | 1.32 | 1.08 |
| CGTCCAAGGTCATAGGAGGTTAGTGAAGACAGAT | 4.27 | 5.73 | 5.72 | 3.76 | 5.53 | 4.76 | 3.13 | 2.99 |
| GATACAGGGTCAGCTATAGGCCAGAGTATGGAAA | 2.93 | 5.42 | 4.73 | 1.34 | 4.02 | 2.6 | 0.272 | 0.536 |
| ACTAGCAGGCCAAGCGTCACTCAAGATTAGTCCG | -0.0548 | -0.358 | 0.0982 | -0.131 | -0.281 | -0.489 | -0.737 | -1.26 |
